Screening data from PubChem.
BAZ2B inh: qHTS Assay for Inhibitors of BAZ2B. Bromodomain adjacent to zinc finger domain protein 2B (Homo sapiens), Q9UIF8. AlphaScreen BAZ2B-H3K14Ac peptide displacement. Potency, µM (titrated, usually from 114 µM), for the others: top-dose activity change, negative = inhibition, actives largely listed as inhibitors. 360,000 compounds, 4.4% hits. AID 504333, 2011; further: on the % scale 0 is the no-effect control and ±100 the full control effect; nearly all actives have a fitted effect of over 60% in size
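In this displacement format the biotinylated H3(5-23) peptide acetylated at Lys14 serves as ligand at 50 nM, with BAZ2B at 50 nM in PBS pH 7.4 containing 0.01% Tween-20. Donor and acceptor beads are 10 ug/mL final.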
Sfp PPTase inh: qHTS Assay for Inhibitors of Bacillus subtilis Sfp phosphopantetheinyl transferase (PPTase) | 4'-phosphopantetheinyl transferase ffp (Bacillus subtilis), Q9F4F7 | Biochemical Sfp PPTase activity, qHTS | Potency, µM, inactives show largest response in the series, negative = inhibition, usual class: inhibitors | 310,000 compounds, 3.5% hits;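 further: the enzyme is Sfp with the accession as filed and its product quenches rhodamine fluorescence; 0% = enzyme reaction without inhibitor and -100% = no enzyme wells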
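Reaction rates are the 30-min fluorescence difference (ex 525, em 598 nm) in wells containing 15 nM Sfp, 5 uM rhodamine-CoA and 12.5 uM BHQ-2-YbbR at pH 7.6 with 10 mM MgCl2.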
TDP1 block: qHTS Assay for Inhibitors of Tyrosyl-DNA Phosphodiesterase (TDP1) | Tyrosyl-DNA phosphodiesterase 1 (Homo sapiens), Q9NUW8 | recombinant TDP1, AlphaScreen DNA substrate cleavage | Potency, µM (series often up to 130 µM), for the others: at the highest dose activity change, negative = inhibition, usual class: inhibitors | 350,000 compounds, 0.28% hits; further: on the % scale 0 is the no-effect control and ±100 the full control effect; nearly all actives have a fitted effect of over 40% in size
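Recombinant human Tdp1 (E. coli-expressed, 1 nM final) preincubated with compounds 15 min at room temperature, then 5'-biotin/3'-phosphotyrosine-FITC DNA substrate (15 nM final) added for 5 min. AlphaScreen beads (10 ug/ml final) added 10 min; cleavage lowers signal.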
JMJD2A Tudor: qHTS Assay for Inhibitors of JMJD2A-Tudor Domain; Potency, µM (highest dose often 114 µM), for the others: at the top dose activity change, negative = inhibition, most hits filed as inhibitors; Lysine-specific demethylase 4A (Homo sapiens), O75164; AID 504339, 2011; 390,000 compounds, 4.4% hits; AlphaScreen JMJD2A-Tudor / H3K4me3 peptide binding; further: on the % scale 0 is the no-effect control and ±100 the full control effect; nearly all actives have a fitted effect of over 50% in size
G9a block: qHTS Assay for Inhibitors of Histone Lysine Methyltransferase G9a. Histone-lysine N-methyltransferase EHMT2 (Homo sapiens), Q96KQ7. G9a H3K9 monomethylation, AlphaScreen, 2 h. Potency, µM (highest dose often 102 µM), for the others: at the highest dose activity, negative = inhibition, most hits filed as inhibitors. 350,000 compounds, 8.8% hits. AID 504332, 2011; further: on the % scale 0 is the no-effect control and ±100 the full control effect; nearly all actives have a fitted effect of over 75% in size
Target sequence (Q96KQ7 913-1193 limits assumed): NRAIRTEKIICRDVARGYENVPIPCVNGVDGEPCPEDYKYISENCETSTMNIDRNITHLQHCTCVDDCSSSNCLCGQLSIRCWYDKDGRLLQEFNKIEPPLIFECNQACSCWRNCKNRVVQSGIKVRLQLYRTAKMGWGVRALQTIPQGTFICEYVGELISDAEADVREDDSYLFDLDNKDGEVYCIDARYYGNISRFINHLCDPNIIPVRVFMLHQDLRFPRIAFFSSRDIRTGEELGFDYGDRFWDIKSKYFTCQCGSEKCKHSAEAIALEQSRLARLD
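G9a (20 nM) was preincubated 15 min with compound, then reacted 2 h at room temperature with 500 nM biotin-H3K9 peptide and 20 µM SAM. Monomethyl-H3K9 detected by AlphaScreen using anti-H3K9me1 antibody.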
HP1b binding inh: HTS for Inhibitors of HP1-beta Chromodomain Interactions with Methylated Histone Tails; AlphaScreen HP1-beta / biotin-H3K9me3 peptide binding; Potency, µM (highest dose often 114 µM), inactives show at the highest dose activity change, negative = inhibition, usual class: inhibitors; 390,000 compounds, 0.56% hits; further: nearly all actives have a fitted effect of over 70% in size
Target sequence (P83916 whole entry, looked up): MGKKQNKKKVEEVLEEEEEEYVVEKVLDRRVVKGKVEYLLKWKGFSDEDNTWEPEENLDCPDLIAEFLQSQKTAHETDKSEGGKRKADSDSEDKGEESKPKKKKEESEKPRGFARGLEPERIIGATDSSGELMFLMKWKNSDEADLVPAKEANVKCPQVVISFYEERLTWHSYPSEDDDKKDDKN
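AlphaScreen: HP1-beta (50 nM) preformed 30 min with biotin-H3(1-18)K9me3 peptide (50 nM) in PBS pH 7.4, 0.01% Tween-20. Compound added for 30 min at RT, then streptavidin donor/nickel chelate acceptor beads (10 ug/mL) for 30 min.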
* = called active by the depositor; ? = inconclusive; · = not tested or not shown; [ ] = remark or other dose. Most compounds without a hit are left out; they make up all but 12% or so of the library. The call rests on the fitted dose curve; in most records, active means well fitted curve in the direction sought with a large enough effect; inconclusive means small, poorly fitted or top-dose-only effect, or another doubt; inactive means no such curve, though single readings can be large; an effect the other way counts as inactive or inconclusive. Potency means the concentration at half of the fitted maximal effect.

SMILES	BAZ2B inh	Sfp PPTase inh	TDP1 block	JMJD2A Tudor	G9a block	HP1b binding inh
CC(=O)N1CCCc2cc(S(=O)(=O)N3CCCC(C(=O)NC(C)C)C3)ccc21 (centres undefined)	3%	·	4%	-16%	5%[59 µM]	28%[57 µM]
O=c1c2ccc(Cl)cc2[nH]c(=S)n1CCCN1CCOCC1	-30%	-12%	7%	?	45µM*	15%
CCOC(=O)c1cc(OC(=O)c2ccccc2C)n(-c2ccccc2)n1	-17%	·	-4%	-6%	16%[59 µM]	47%
Cc1ccc2[nH]c3nc(N/N=C/c4cccc(O)c4)nnc3c2c1	?	-13%	·	-8%	·	56%
CCN(C(=O)COC(=O)c1ccc(F)c(S(=O)(=O)N2CCOCC2)c1)C1CCS(=O)(=O)C1 (centres undefined)	-3%	9%	-1%	-15%	·	15%
CCNc1nc(NCC)nc(N/N=C/c2cc(OC)c(OC)c(OC)c2)n1	-17%	10%	·	-4%	11%	42%
COc1ccc(OC)c(-n2c(-c3cccc(C)c3)n[nH]c2=S)c1	?	79µM*	-1%	?	1.1µM*	-24%
CCN1CCN(c2nc(-c3ccccc3)nc3ccccc23)CC1	-8%	0%	0%	-2%[57.1 µM]	4%[59 µM]	28%
CCOc1cc(C(=O)OCC(=O)NCc2ccco2)cc(OCC)c1OCC	28µM*	-11%	-6%	56µM*	50µM*	?
CC(C)CC(=O)N1CCC(N(CCc2ccccc2)Cc2ccccc2)CC1	50µM*	?	6%	28µM*	22µM*	?
COc1ccc(N2CCN(C(=O)c3cccc(Br)c3)CC2)c([N+](=O)[O-])c1	40µM*	5%	8%	22µM*	?	?
O=C(OCC#CCSc1nnc(-c2cccc3ccccc23)o1)c1sc(Cl)c(Cl)c1Cl	·	·	-2%	5%	·	·
CCCCN1CC(c2nc3ccccc3n2CCCCOc2cc(C)ccc2C)CC1=O (centres undefined)	?	·	9%	-5%	-13%[59 µM]	23%
Cc1cc(N2CCN(c3ccccc3)CC2)nc(-c2ccccc2O)n1	14%	-4%	9%	-7%[57.1 µM]	-45%	69%
CC1=C/C(=C\c2ccc3c(c2)OCO3)C(=O)S1	?	-25%	6%	?	25µM*	-11%
CC(NC(=O)CCNC(=O)c1ccccc1Cl)c1ccc(-n2ccnc2)cc1 (centres undefined)	-18%	13%	5%	6%	-41%	37%
Cc1[nH]c2ccccc2c1CN1CCc2ccccc2C1	?	-22%	-5%	40µM*	13µM*	-39%
O=C(O)c1ccc(N/N=C/c2ccc(-c3cccc(Cl)c3)o2)cc1	?	-22%	-4%	-24%[11.4 µM]	?	16%
Cn1c(=S)c2[nH]c(SCCN3CCCC3)nc2n(C)c1=O	?	40µM*	-14%	?	-142%[59 µM]	7%
Cn1c(SCC(=O)NC2CC2)nnc1-c1ccccc1	-1%	20%	3%	-16%	-6%	41%
Cc1[nH]c(-c2ccc3c(c2)OCO3)nc1C(=O)O	50µM*	56µM*	3%	22µM*	10µM*	10%
CC1SC(c2ccccc2)N(CC(O)c2ccc([N+](=O)[O-])cc2)C1=O (centres undefined)	-2%	-10%	3%	-20%	-30%	49%
COc1ccc(-c2nnc(SCC(=O)NC3CC3)o2)cc1	-4%	·	1%	-15%	-23%[59 µM]	28%
CC(C)OCC(O)CCc1n[nH]c(=S)n1-c1ccccc1 (centres undefined)	12%	79µM*	5%	6.3µM*	3.5µM*	28%
Cc1cs/c(=N\N=C2CCCCC2)n1Cc1ccco1	45µM*	6%	7%	?	?	?
SMILES	BAZ2B inh	Sfp PPTase inh	TDP1 block	JMJD2A Tudor	G9a block	HP1b binding inh
O=C(O)C1C2C=CC3(O2)C1C(=O)N1c2ccccc2C2OCCC2C13 (centres undefined)	-36%	14%	40µM*	?	-44%[59 µM]	-2%
CS(=O)(=O)c1cccc(C(=O)Nc2nnc(C3=COCCO3)o2)c1	18µM*	·	-2%	3.2µM*	-10%[0.501 µM]	75%
CN1CCN(C(=O)C2CCC(=O)N(CCc3cccc(F)c3)C2)CC1 (centres undefined)	-9%	13%	2%	-19%	-43%	12%
COP(=O)(CC(=O)c1ccccc1)CC(=O)c1ccccc1	-5%	0%	5%	-1%	5%	0%
O=C(CSc1ccc(-c2ccco2)nn1)Nc1ccc(F)cc1	?	28µM*	-7%	-13%	·	18%
CCc1nnc(NC(=O)/C=C/c2ccco2)s1	4%	-10%	1%	-11%	50µM*	38%
Cc1cc(C)nc(Nc2cccc(C(F)(F)F)c2)n1	8%	6%	1%	-3%	50µM*	39%
COc1ccc2[nH]c(C)c(CCNc3ccc(C(F)(F)F)cc3[N+](=O)[O-])c2c1	28µM*	16%	-12%	22µM*	11µM*	?
COc1ccccc1Sc1ccccc1/C=N/NC(N)=O	-2%	2%	-2%	-1%	50µM*	43%
CCCOc1ccc(OCCNC2CCCC2)cc1	?	-13%	-1%	89µM*	10µM*	?
OC[C@@H]1[C@@H](c2ccccc2)C(c2ccccc2)=NN1c1ccccc1	·	14%	-15%[56.1 µM]	111%	54%	223%
COCCC(=O)N1CCC(Oc2ccc(C(=O)N3C[C@@H]4CCC[C@H]3C4)cc2)CC1	-4%[57.1 µM]	-2%	3%	-14%	13%	28%
Cc1cc(O)c(C(C)C)cc1N=Nc1ccccc1C(=O)O	?	6%	7%	?	40µM*	?
CCN(CC(=O)NC1CCS(=O)(=O)C1)C(=O)c1cc(OC)c(OC)c(OC)c1 (centres undefined)	0%	·	3%	3%	7%[12.7 µM]	26%
Cc1ccc(-c2n[nH]c(=S)c3ccccc23)cc1	3%	-5%	1%	-4%	32µM*	57%
C#CCOCCOCCOCCNc1nc(N2CCN(C(=O)[C@H](CCCCN)n3cc([C@@H](N)C(C)CC)nn3)CC2)nc(N2CCN(C(=O)[C@H](CCCCN)n3cc([C@@H](N)CO)nn3)CC2)n1 (some centres undefined)	22µM*	3%	·	·	?	·
CC(C)=N/N=c1\scc(C)n1Cc1ccco1	-39%	12%	4%	-30%	-49%	-6%
Cc1cc(SCC(=O)N2CCCC2)nc2ccccc12	-6%	8%	2%	-2%	4%	34%
